Here are results for 96 molecules from PubChem BioAssay AID449762 (Southern Research Specialized Biocontainment Screening …, 2010).

Among all 330,000 compounds or so, about 1,900 (0.58%) were called active. Roughly 4% stayed inconclusive and do not appear here. No stated cut-off is given here; in the data, inconclusive means inhibition above about 70% without an active follow-up result; inactive means below that. Only a sample is shown. Potency and affinity values are given separately.

The experiment in a line: M. tuberculosis growth inhibition, HTS (AID 449762).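 Further: bacterial growth assessed after seven days of incubation.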 Conditions: M. tuberculosis H37Rv growth inhibition, 7H9 media; at 25 µM; stronger effect = higher value.
For the molecule `COC(=O)c1ccsc1NC(=O)CCS(=O)(=O)c1ccc(Cl)cc1`, the inhibition (usually the change of the read-out against control, counted positive when it falls) is -2.4% (inactive).
Regarding `CCCCNC(=O)CSc1nc2c(sc(=S)n2-c2cc(Cl)ccc2OC)c(=O)[nH]1`, the inhibition was 2.82% (inactive).
The value for `CCOc1ccc(OCCC(=O)OCC(=O)Nc2ccc(N3CCOCC3)cc2)cc1` was 8.74% (inactive); that for `C=CCNCc1ccccc1[N+](=O)[O-]` was 15% (inactive); that for `Cc1c(C#N)c2ncnc(-c3ccccc3)c2n1-c1ccccc1` was -23.1% (inactive).
With `COc1cccc2c1-c1c(O)cccc1C2=O`, the inhibition is 6.4% (inactive).
As for `COC(=O)c1cc(C#N)c(=O)[nH]c1C`, the inhibition was 4.68% (inactive).
In the case of `O=C(CSc1ccc(F)cc1)N1CCC(c2nc3ccccc3s2)CC1`, the inhibition was 3.87% (inactive).
On to `O=C(CSc1c(Cl)cccc1Cl)N1CCC(c2nc3ccccc3s2)CC1`, for which the inhibition was 6.33% (inactive).
The value for `CN1CCC(OC(=O)COc2ccccc2)CC1` was -3.85% (inactive); that for `Cc1ccc2c(c1)N(C(=O)CCC(=O)N1CCOCC1)CCO2` was -0.82% (inactive).
For the molecule `O=S(=O)(Nc1ccccn1)c1cccs1`, the inhibition is -1.52% (inactive).
For `O=S(=O)(c1cccs1)n1cccn1`, the inhibition was 0.03% (inactive).
For `COc1ccccc1N(C)S(=O)(=O)c1ccc(C(=O)Nc2ccncc2)cc1`, the inhibition was 6.47% (inactive).
Consider `Cc1nc2ccc(NC(=O)c3ccc(S(=O)(=O)N(C)C)cc3)cc2s1`, for which the inhibition is 3.86% (inactive).
As for `COc1ccc(N2CCN(S(=O)(=O)CCNC(=O)/C=C/c3ccccc3)CC2)cc1`, the inhibition is 7.56% (inactive).
In the case of `O=C(COC(=O)C1CC2CCCC(C1)C2=O)NNC(=O)c1ccccc1Br` (stereo unspecified), the inhibition was -3.73% (inactive).
On to `O=C(COC(=O)C1CC2CCCC(C1)C2=O)NC(=O)c1ccccc1` (stereo unspecified), for which the inhibition was -2.77% (inactive).
Consider `Cc1nn(CC(O)c2ccccc2)c(C)c1Br` (stereo unspecified), for which the inhibition was -6.52% (inactive).
In the case of `CCn1c(NC(C)=O)nc2ccccc21`, the inhibition was 31.6% (inactive).
`CCCn1c(NC(=O)c2ccccc2)nc2ccccc21`: the inhibition is -7.04% (inactive).
As to `CCC(=O)Nc1nc2ccccc2n1CCN(C)C`, the inhibition was -8.02% (inactive).
Consider `O=C(Nc1nc2ccccc2n1Cc1ccc(Cl)cc1)c1ccco1`, for which the inhibition was 50.9% (inactive).
Take `O=C(CSCc1ccc(Cl)cc1)Nc1ccc(S(=O)(=O)N2CCCCCC2)cc1`: the inhibition was 1.03% (inactive).
Regarding `CC1CCCC(NC(=O)CSc2nncs2)C1C` (stereo unspecified), the inhibition is -10.3% (inactive).
The value for `CCC(=O)c1ccc(OCC(=O)Nc2nc(-c3cccnc3)cs2)cc1` was 24.3% (inactive).
As to `COC1=CC2[C@@H]3Cc4ccc(OC)c(O)c4[C@]2(CCN3C)CC1=O` (stereo partly specified), the inhibition is 6.39% (inactive).
As to `CC(C)=CCC/C(C)=C/CNC(=O)CC1C[C@H](C(=O)N2CCCCC2)[C@@]2(C)c3[nH]c4ccccc4c3CCN2C1=O` (stereo partly specified), the inhibition was -1.03% (inactive).
On to `Cc1cccc(NC(=O)C2Cc3ccccc3O/C2=N\O)c1` (stereo unspecified), for which the inhibition is 0.7% (inactive).
Take `CC(C)C(=O)N[C@H]1CCC2C3CC=C4C[C@@H](O)CC[C@]4(C)C3CC[C@@]21C` (stereo partly specified): the inhibition is 4.73% (inactive).
Turning to `CN(C)CCN[C@H]1CCC2C3CC=C4C[C@@H](O)CC[C@]4(C)C3CC[C@@]21C` (stereo partly specified), the inhibition was 1.3% (inactive).
The value for `CCCCn1c(N)c(N(CC(C)C)C(=O)CCCc2nc3ccccc3c(=O)[nH]2)c(=O)[nH]c1=O` was 0.43% (inactive).
Take `Cc1cc(NC(=O)CCC(=O)N(CC(=O)NC2CCCC2)c2ccc3c(c2)OCCO3)no1`: the inhibition is -6.7% (inactive).
For `COc1ccc(-n2nc3c(c2NC(=O)CCCl)CSC3)cc1`, the inhibition is 5.23% (inactive).
As for `CCC(=O)Nc1c2c(nn1-c1ccc(OC)cc1)CSC2`, the inhibition is 1.36% (inactive).
As for `CC(=O)n1cc(CO)c2ccccc21`, the inhibition is -8.42% (inactive).
The value for `CC(=O)N(c1ccc(Cl)cc1)c1cn(C(C)=O)c2ccccc12` was 8.81% (inactive); that for `COc1ccccc1N1CCN(C(=O)CCCn2nc(C)c([N+](=O)[O-])c2C)CC1` was 2.97% (inactive).
For `CCOc1ccc(C(=O)Nn2cnnc2)cc1` the value was 7.03% (inactive); for `O=C(N/N=C/c1sc(=O)[nH]c1-[n+]1ccccc1)c1ccccc1[O-]`, -8.63% (inactive); for `CCOc1ccc(N2CC(=O)N(c3ccc(OCC)cc3)CC2=O)cc1`, -4.6% (inactive).
For the molecule `CCOc1ccc(N2C(=O)CNC2=S)cc1`, the inhibition was 0.76% (inactive).
The value for `O=C(COc1ccc(Br)cc1)c1ccc2c(c1)CCCC2` was 2.77% (inactive); that for `COc1cc(CN2CCC(n3nccc3NC(=O)c3ccccc3OC)CC2)ccc1F` was 7.24% (inactive); that for `COc1cc(NC(=O)CN2CCN(c3ccccc3O)CC2)c(C)cc1[N+](=O)[O-]` was -10.9% (inactive).
Consider `Cc1ccc(COc2ccsc2-c2n[nH]c(=S)n2C)cc1`, for which the inhibition was -10.5% (inactive).
With `CN(C)C(=O)CSc1nc2ccc(C(=O)c3ccccc3)cc2[nH]1`, the inhibition was 1.68% (inactive).
Turning to `O=C(c1cccc([N+](=O)[O-])c1)N1CCOCC1`, the inhibition was 5.5% (inactive).
Turning to `O=C(c1cccc(Cl)c1)N1CCN(c2ccc(N3CCOCC3)nn2)CC1`, the inhibition is 0.55% (inactive).
The value for `COc1ccc(N2CCN(C(=O)C3CC(=O)N(c4ccc(C)cc4)C3)CC2)cc1` (stereo unspecified) was 5.21% (inactive); that for `COc1cccc(CC2(CO)CCCN(Cc3ccccc3-c3ccco3)C2)c1` (stereo unspecified) was 5.57% (inactive).
`COc1cccc(C(=O)Nc2cccc(NC(=O)c3cccs3)c2)c1`: the inhibition was 0.1% (inactive).
As to `S=c1[nH]nc(-c2ccncc2)n1/N=C/c1cn(-c2ccccc2)nc1-c1ccccc1`, the inhibition is 1.85% (inactive).
For `O=C(CC1C(=O)NCCN1Cc1ccoc1)NCCc1ccc(Cl)cc1` (stereo unspecified), the inhibition was -3.28% (inactive).
For `COC(=O)C1CSC(c2ccc(Cl)cc2)N1C(=O)c1ccccc1` (stereo unspecified) the value was 3.7% (inactive); for `Cc1ccnc(N2CCC(C(=O)Nc3ccc4c(c3)OCO4)CC2)n1`, -6.75% (inactive); for `CCCn1nnnc1NC(=O)COc1ccc(Cl)c(C)c1`, 0.41% (inactive).
For `CCCn1nnnc1NC(=O)c1cc(Br)ccc1OC` the value was 14.5% (inactive); for `O=C(COC(=O)COc1ccccc1)Nc1cccc([N+](=O)[O-])c1`, -0.12% (inactive); for `CC(CCc1ccc(O)cc1)NCCC(c1ccccc1)c1ccccc1` (stereo unspecified), 64.6% (inactive).
For `COc1cc(OC)c(OC)cc1CCC(C)NC(=O)Cc1ccccc1` (stereo unspecified), the inhibition was 2.6% (inactive).
Take `CCOc1ccc(NC(=O)NNC(=O)C2CCC(C(C)(C)C)CC2)cc1` (stereo unspecified): the inhibition was -6.75% (inactive).
Turning to `O=C(O)CCC(=O)Nc1ccccc1Oc1ccccc1`, the inhibition was -2.18% (inactive).
For `Cc1cc(C)cc(NC(=O)c2cccc(C(=O)Nc3cc(C)cc(C)c3)n2)c1` the value was 5.97% (inactive); for `CN1C2CCC1/C(=C/c1cccn1C)C(=O)/C2=C\c1cccn1C`, 10.6% (inactive); for `CN1C2CCC1/C(=C\c1ccccc1F)C(=O)/C2=C/c1ccccc1F`, 5.25% (inactive).
As to `C=CCOc1ccc(CNCC2CCCO2)cc1` (stereo unspecified), the inhibition was -1.36% (inactive).
As to `Cc1noc(C)c1CSCC(=O)N(CC(C)C)c1c(N)n(Cc2ccccc2)c(=O)[nH]c1=O`, the inhibition is -5.68% (inactive).
As to `CC(=O)Nc1ccc(N2C(=O)c3ccc(S(=O)(=O)c4ccc(C(=O)O)cc4)cc3C2=O)cc1`, the inhibition was -2.44% (inactive).
Regarding `COc1ccc(C(=O)ON=C2C=C(C)C(=O)C(C)=C2)cc1`, the inhibition is 63.5% (inactive).
The value for `COc1ccc(S(=O)(=O)N=C2C=C(C)C(=O)C(C)=C2)cc1` was -12.4% (inactive); that for `Cc1cc(C)n(C(=O)c2ccc(S(=O)(=O)N3CCOCC3)cc2)n1` was -3.21% (inactive); that for `COc1ccccc1NC(=O)COC(=O)/C=C/c1ccc(OC)c(OC)c1` was 24.8% (inactive).
With `COc1ccccc1OCCNC(=O)/C=C/c1ccc([N+](=O)[O-])cc1`, the inhibition is 2% (inactive).
Take `Cn1c(=O)[nH]c(=O)c2c1nc(NCCCO)n2CCOc1ccccc1`: the inhibition is -8.75% (inactive).
As to `O=C(C1=COCCO1)N(Cc1nnc(-c2ccccc2Cl)o1)C1CC1`, the inhibition is 1.25% (inactive).
Consider `O=C(c1cc2ccccc2o1)N(Cc1nnc(-c2ccccc2Cl)o1)C1CC1`, for which the inhibition is -0.85% (inactive).
In the case of `CCOC(=O)N1CCN(C(=O)c2cc3ccc(OC)cc3[nH]2)CC1`, the inhibition was -1.51% (inactive).
Take `COc1ccc(C(=S)N2CCC(C(N)=O)CC2)cc1Br`: the inhibition was -5.29% (inactive).
Consider `CC1CCCC(C)N1CC(O)COc1ccc(Cl)cc1` (stereo unspecified), for which the inhibition was -8.81% (inactive).
The value for `COc1cc(OC)c(C(=O)/C=C/c2ccc(OCc3ccccc3)c(OC)c2)c(OC)c1` was 55.4% (inactive); that for `CCOc1ccc(N=c2cc(-c3ccc(OC)cc3)oc3ccccc23)cc1` was 2.75% (inactive).
The value for `COc1ccc(-c2cc(=Nc3ccc(C)cc3)c3ccccc3o2)cc1` was 18.3% (inactive); that for `Nc1ccc(C(=O)OCc2nc3cc4ccccc4cc3[nH]2)cc1` was 3.37% (inactive).
With `Nc1ccc(C(=O)OCCCc2nc3ccccc3[nH]2)cc1`, the inhibition was 2.21% (inactive).
In the case of `C/C=C(\C)CN1CCCC(CO)(Cc2ccccc2)C1` (stereo unspecified), the inhibition was 12.6% (inactive).
Consider `Cc1nc(SCC(=O)N2CCNC2=O)c2ccccc2n1`, for which the inhibition is 0.14% (inactive).
Regarding `N#CC(C(=O)NCCc1ccccc1)c1nc2ccccc2nc1N1CCOCC1` (stereo unspecified), the inhibition is 4.18% (inactive).
Consider `CCCCCCNC(=O)C(C#N)c1nc2ccccc2nc1N1CCOCC1` (stereo unspecified), for which the inhibition was 1% (inactive).
For `CCCc1cc(=O)[nH]c(SCC(=O)c2cc(C)n(C)c2C)n1` the value was 2.23% (inactive).
As to `Cc1sc2c(c1C)CN(C(C)(C)C)CN2C(=O)c1ccccc1`, the inhibition is -8.66% (inactive).
As to `COc1ccc(N2CCN(c3nc(NCCc4ccc(OC)c(OC)c4)nc(OC)n3)CC2)cc1`, the inhibition is -2.33% (inactive).
In the case of `COc1ccc(CCNc2nc(N3CCOCC3)nc(N3CCOCC3)n2)cc1OC`, the inhibition was -5.04% (inactive).
For `Cc1ccc(CNC(=O)CN(C)S(=O)(=O)c2cnc[nH]2)cc1` the value was -4.45% (inactive); for `Cc1cccc(C)c1NC(=O)COc1ccccc1C(=O)Nc1ccc(Br)cn1`, 3.17% (inactive); for `O=C(NC(=S)Nc1ccccc1Cl)C1CC1`, 11.2% (inactive).
